# From PubChem
# EWS-Fli block = EWS/Fli-driven NR0B1 reporter inhibitors, primary screen, A673 cells, NR0B1 luciferase, luminescence, MLPCN library | viability-normalised | inhibition, % at 12.6 µM | 350,000 tested, 0.67% active;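 active = mean inhibition of at least 50% after viability correction, with every replicate also passing that limit; inconclusive = mean reaches 50% but only one of two replicates passes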;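 also: firefly luciferase signal divided by Alamar Blue viability fluorescence both relative to DMSO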
# PAX8 inh HTS = inhibitors of PAX8-driven TPO luciferase reporter, primary screen, RMG-I cells, single concentration; SteadyGlo, 24 h; inhibition, % at 12.6 µM; 360,000 tested, 1.2% active; AID 652154, 2013;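 active = mean replicate inhibition at least 60% with every replicate also reaching 60%; inconclusive = only one of the two criteria is met; inactive = mean below 60% and not all replicates reaching 60%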;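 also: luciferase light reporting Pax8 driven TPO promoter activity; plate controls were median of neutral control wells for no effect and mitoxantrone controls for full effect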
# LGR2 inh = inhibitors of bursicon-induced LGR2 CRE-luciferase signal, primary screen, cell-based, HEK293, CRE-luciferase reporter, bursicon stimulation | Drosophila bursicon receptor LGR2 (rickets) | 380,000 tested, 0.35% active | inhibition, % at 9.99 µM | bursicon-stimulated, 4 h;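 active = drop in luminescence signal, shown as inhibition above about 50% in the replicate tests, limit read from the data, passing the limit was not always enough; inconclusive = probably only some replicates passing the limit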;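 also: agonist challenge used bursicon conditioned medium at about half maximal strength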
# F508del corr = F508del CFTR correction, initial screen, CFBE line, single point; AID 720511, 2013; activity (quench increase), % at 7.58 µM; 350,000 tested, 0.36% active; CFBE cells, YFP halide quenching; stimulated with forskolin plus potentiator P3; % fluorescence drop versus neutral controls;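 active = mean added fluorescence quench of at least 8% versus neutral control, with both replicates also reaching 8%; inconclusive = only one of the mean or replicate conditions met; inactive = mean below 8% and not both replicates reaching 8%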;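 also: cells transiently co-express mutant CFTR-F508del with the halide-sensitive YFP; corrector assay measuring rescue of mutant channel to the surface after 24 h compound exposure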
# Numbers without * were called inactive; u = inconclusive; x = not tested or not shown; ! = a repeat was not active. Sampled rows, rich in hits. Any-hit rate of the full collection: about 1.8%.
SMILES,EWS-Fli block,PAX8 inh HTS,LGR2 inh,F508del corr
Cc1ccc(/C=C/C(=O)c2ccc([N+](=O)[O-])o2)cc1,64*,27,16,-8
c1ccc(-c2cn(-c3ccccc3)c3[n+]2CCS3)cc1,14,20,22,3
COc1ccccc1OCC(O)CN1CCN(CC(=O)Nc2c(C)cccc2C)CC1 (configuration not stated),-1,21,-3,0
C[C@@H]1CN([C@@H](C)CO)C(=O)c2cc(NC(=O)Nc3ccc(C(F)(F)F)cc3)ccc2O[C@@H](C)CCCCO[C@@H]1CN(C)CC1CCCCC1,-12,108*,9,5
CN(C)CC(=O)N1CCCCN2[C@H](C1)[C@H](c1ccc(/C=C/c3ccccc3)cc1)[C@@H]2CO,-13,60,-19,-2
CO[C@@H]1CN(C)C(=O)c2cc(NC(=O)c3ccccc3F)ccc2OC[C@@H](C)N(CC2CC2)C[C@@H]1C,7,79*,12,0
CC(=O)c1c(C)[nH]c(C(=O)OCc2nnc(-c3ccc([N+](=O)[O-])cc3)o2)c1C,10,1,-13,9.2*
COc1ccccc1NC(=O)N1CCCCN2[C@H](C1)[C@@H](c1ccc(-c3ccccc3)cc1)[C@@H]2CO,-4,-23,x,-5
Cc1nc(N2CCN(S(=O)(=O)c3ccccc3C#N)CC2)c2c(-c3cccs3)csc2n1,17,72*,19,-5
O=C(COc1ccccc1C(=O)Nc1ccccc1)c1ccc(Br)cc1,1,-1,8,0
CCS(=O)(=O)c1ccc(N=Nc2ccc(O)c3ncccc23)c(OC)c1,11,97*,47,-4
CO[C@H]1CN(C)C(=O)c2ccc(NC(=O)c3ccc4c(c3)OCO4)cc2OC[C@H](C)NC[C@@H]1C,-3,-16,-3,-1
CN1C(=O)c2cc(NC(=O)c3cccc(F)c3)ccc2OC[C@@H]2O[C@H](CC(=O)NCc3ccccc3Cl)CC[C@@H]21,17,45,19,1
C[C@@H]1CN([C@H](C)CO)C(=O)c2cc(NC(=O)Nc3ccc(C(F)(F)F)cc3)ccc2O[C@@H](C)CCCCO[C@@H]1CN(C)Cc1ccc(Cl)c(Cl)c1,5,86*,-7,2
O=c1c2ccccc2oc2ccccc12,-38,x,-21,2
COc1ccc(S(=O)(=O)NCC2CCCO2)cc1NC(=O)c1ccccc1F (configuration not stated),10,6,9,1
CCS(=O)(=O)N1Cc2ccccc2CC1C(=O)Nc1nnc(SCc2c(Cl)cccc2Cl)s1 (configuration not stated),1,113*,0,-5
CCCC#Cc1ccc([C@H]2[C@@H](CO)N3CCCCN(S(=O)(=O)c4ccccc4C)C[C@H]23)cc1,26,3,12,14*
N#Cc1ccc(-c2ccc(C3[C@H]4CNC[C@@H]3N4C(=O)NC3CCCCC3)cc2)cc1 (some centres not stated),5,73*,-27,-2
CC[C@@H](C(=O)[C@@H](C)[C@@H](O)[C@H](C)CCc1ccc(C)c(O)c1C(=O)O)[C@H]1O[C@](CC)([C@H]2CC[C@](O)(CC)[C@H](C)O2)C[C@@H]1C,26,104*,70*,1
C[C@H](CO)N1C[C@H](C)[C@H](CN(C)Cc2ccc(C(=O)O)cc2)OCCCC[C@H](C)Oc2ccc(NS(=O)(=O)c3cn(C)cn3)cc2C1=O,-20,-4,-11,2
COc1ccc(CCNc2c3ccccc3nc3ccccc23)cc1OC,28,-66,-7,10*
C[C@@H]1CN([C@@H](C)CO)C(=O)Cc2cc(NC(=O)Cc3ccccc3)ccc2O[C@H]1CN(C)Cc1ccc(Oc2ccccc2)cc1,4,72*,13,-8
C[C@@H]1CN([C@@H](C)CO)C(=O)c2cccc(NC(=O)Nc3ccc(F)cc3)c2O[C@H]1CN(C)S(=O)(=O)c1ccc(Cl)cc1,-3,-13,-3,1
C[C@@H]1CCCCO[C@H](CN(C)Cc2ccc(C(F)(F)F)cc2)[C@H](C)CN([C@@H](C)CO)C(=O)c2cc(NC(=O)c3ccccc3)ccc2O1,64*,85*,-4,5
SMILES,EWS-Fli block,PAX8 inh HTS,LGR2 inh,F508del corr
CCOC(=O)c1cnc2ccc(OC)cc2c1Nc1ccc(N2CCN(C)CC2)cc1,-1,19,9,0
Cc1ccc(C(=O)O/N=C(\N)c2nonc2N)cc1,-25,-26,78*,3
CC(=O)/C(C#N)=C1\NC(=O)C(Cc2ccccc2C)S1 (configuration not stated),-12,18,3,11*
O=C(CSCc1ccc([N+](=O)[O-])cc1)NC1CCCCCC1,2,-2,2,0
COc1cccc(S(=O)(=O)N(C)C[C@@H]2OCc3ccccc3-c3c(n(C)c4ccccc34)C(=O)N([C@H](C)CO)C[C@@H]2C)c1,8,75*,6,2
CCCN1CCCCC(NC(=O)c2ccc(-c3ccccc3)cc2)C1=O (configuration not stated),-76,-97,-31,-2
O=C(Nc1nc2cc3c(cc2s1)OCCO3)c1ccco1,87*,x,98*,0
Cc1ccc2c(c1)N(C(=O)CCC(=O)NCc1cccnc1)CC(C)O2 (configuration not stated),-12,12,3,2
CC1(C)CC(=O)C=C(NCC(O)c2ccccc2)C1 (configuration not stated),-2,-2,11,-1
Cc1cc(C(=O)CN2CCN(CC(=O)Nc3ccc(F)cc3)CC2)c(C)n1C1CC1,-6,-2,-4,23*
COc1ccc(NC(=O)N2CC[C@@H]3[C@H]2c2cc(-c4ccc(F)cc4)ccc2N(C)[C@H]3CO)cc1,-6,71*,3,0
CCOC(=O)c1ccc(NC(=O)Cn2ncc(Cl)c(Cl)c2=O)cc1,37,95*,10,1
Cc1ccc(C)c(NC(=O)COC(=O)c2cccc3c2C(=O)c2ccccc2C3=O)c1,2,64*,2,x
COc1ccc(-c2nn(Cc3ccccc3)cc2C(=O)N2CCN(c3ccccn3)CC2)cc1OC,5,4,-13,-4
C[C@@H]1CN([C@@H](C)CO)C(=O)c2cc(C#CCN(C)C)cnc2O[C@H]1CN(C)Cc1ccc(-c2ccccc2)cc1,73*!,x,-9,9.2*!
COc1ccccc1NC(=O)N1CCCCN2[C@H](CO)[C@H](c3ccc(-c4cccc(F)c4)cc3)[C@H]2C1,35,58,13,4
CN(CC(=O)Nc1ccccc1Br)C(=O)c1cccc(S(=O)(=O)N2CCc3ccccc32)c1,7,21,-33,1
C[C@@H]1CN([C@@H](C)CO)C(=O)c2cc(NS(=O)(=O)c3ccccc3)ccc2O[C@@H](C)CCCCO[C@@H]1CN(C)Cc1ccncc1,-6,-11,1,2
CC(=O)c1c(NCCc2ccccc2)nc(=S)n(-c2ccccc2)c1C,30,-11,71*,-1
